Assay results published in PubChem BioAssay (NCATS).
Results filed as inconclusive are left out. A number with no mark means an inactive call. Activity calls are given as the source filed them. Calls come from the whole dose curve; as a rule, active = well fitted inhibition curve with a large enough effect; inconclusive = small, poorly fitted or top-dose-only effect; inactive = no such curve, though single readings can be large or run the other way.

assay: qHTS to identify inhibitors of the type 1 interferon - major histocompatibility complex class I in skeletal muscle: primary screen against the NCATS Mechanism Interrogation Plate v5.0 (MIPE) Libary (AID 1347411); settings: iHSKM cells + IFN-b, HiBiT-tagged MHC-I luminescence, 24 h; series mostly up to 45.8 µM; activity change, negative = inhibition: at the top concentration; note: nearly all actives have a fitted effect of over 65% in size;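 for activity change, negative = inhibition: plate controls were vehicle for no effect and reference inhibitor for full effect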
Source text: Assay Submitter (PI): Travis B. Kinder Ph.D. & James Inglese Ph.D.
Assay Development and Screening Technology Laboratory (ADST)
National Center for Advancing Translational Sciences (NCATS), Rockville, MD
National Institute of Health (NIH), Bethesda, Maryland
Idiopathic inflammatory myopathies, collectively referred to as myositis, are a group of rare autoimmune diseases characterized by skeletal muscle inflammation, weakness, and usually accompanied by systemic pathologies of the skin, lungs, or vasculature. Current immunosuppressive therapies and glucocorticoids are often not curative and are accompanied by harsh side effects, especially in children with juvenile myositis. We initiated a drug repurposing and development program to identify more targeted, less toxic therapeutics to treat myositis. Although its cause is not known, muscle from a subset of patients have an abundance of the inflammatory type 1 interferon (IFN) and a down-stream product major histocompatibility complex class I (MHC class I), which are both thought to contribute to damage and weakness. We conducted quantitative high throughput screening on 6,576 compounds (4,679 unique) through a series of cell-based assays to identify those that inhibit the IFN-stimulated expression of MHC class I in muscle precursor cells (myoblasts). The compound identification and evaluation strategy utilized a primary screen with reporter-tagged MHC class I in genome-engineered myoblasts, ATP content counter screen for viability, HLA-ABC immunofluorescence secondary screen, and HLA-B RT-qPCR tertiary screen.
The primary screen utilized CRISPR/Cas9 genome-engineering of immortalized human myoblasts, C25cl48, where a pro-luminescent reporter HiBit was fused to the C-terminus of endogenous MHC class I allele HLA-B*08:01 (HLA-B HiBit myoblasts). HiBit is an 11 amino acid fragment of NanoLuc luminescent reporter (Promega Corporation), and when complexed to the larger LgBit fragment, the reconstituted enzyme produces light in the presence of furimazine substrate (Schwinn et al., 2018). Briefly, HLA-B HiBit myoblasts were plated into 1536-well plates, treated with 4.0 ng/ml human IFN-beta and 2,480 compounds from the NCATS Mechanism Interrogation Plate v5.0 (MIPE5.0) in an 11-point, 1:3 titration with a high final concentration of 46 uM. After 24 hrs of treatment, cells were assayed by Nano-Glo HiBiT Lytic Detection System (Promega) and luminescence measured by a ViewLux 1430 Ultra HTS (Perkin Elmer).
Schwinn MK, Machleidt T, Zimmerman K, Eggers CT, Dixon AS, Hurst R, Hall MP, Encell LP, Binkowski BF, Wood K V. 2018. CRISPR-Mediated Tagging of Endogenous Proteins with a Luminescent Peptide. ACS Chem Biol 13:467-474. doi:10.1021/acschembio.7b00549
PROTOCOL TABLE (as described by Inglese et al., 2007)
SEQUENCE No. (e.g., 1, 2, 3, etc.); […] (e.g., Cells, Incubation, Reagent, etc.); VALUE; DESCRIPTION
1a; Cells; 5 uL; Use a Multidrop Combi (Thermo Scientific) to seed 300 cells/well into 24 Greiner 1536 well white/solid bottom, high base, TC plates in 5 ul/well of iHSKM growth medium (GM) without dexamethasone into columns 1+2. Add metal lids with gas-exchange holes
1b; Cells; 5 uL; Use a Multidrop Combi (Thermo Scientific) to seed 300 cells/well into 24 Greiner 1536 well white/solid bottom, high base, TC plates in 5 ul/well of iHSKM GM without dexamethasone + 4 ng/ml IFN-b into columns 3 - 48. Add metal lids with gas-exchange holes
2; Incubate; 1 hr; Incubate at 37 C, 5% CO2, 95% RH
3; Compounds; 23 nl; Use Pin Tool (Wako) to transfer DMSO control, ruxolitinib IFN-b inhibitor control [High Concentration = 80 uM final, 16-pt, 1:2 in duplicate], and library compounds in DMSO
4; Incubate; 24 hrs; Incubate at 37 C, 5% CO2, 95% RH
5; Dispense; 2.5 ul; Use BioRAPTR FRD (Beckman Coulter) to add HiBit lytic reagent
6; Incubate; 10 min; Incubate in the dark at ambient temperature for lysis
7; Detector; 5 sec; Measure luminescence with ViewLux 1430 Ultra HTS (Perkin Elmer). […]
Potency is the fitted concentration of half-maximal effect.

SMILES | activity change, negative = inhibition | Potency
CCC[C@H](N[C@@H](C)C(=O)N1[C@@H]2CCCC[C@H]2C[C@H]1C(=O)O)C(=O)OCC | -21.3% | –
CC(C)Oc1cc(Nc2nc(N[C@@H](C)c3ccc(F)cn3)ncc2Cl)[nH]n1 | – | 1.65 µM (active)
CN(C(Cc1ccc(OS(=O)(=O)c2cccc3cnccc23)cc1)C(=O)N1CCN(c2ccccc2)CC1)S(=O)(=O)c1cccc2cnccc12 (stereo not given) | 3.42% | –
CCOC(=O)N1c2ccc(C(F)(F)F)cc2[C@@H](N(Cc2cc(C(F)(F)F)cc(C(F)(F)F)c2)C(=O)OC)C[C@H]1CC | 14.2% | –
Cc1ccccc1C(C(=O)NC1CCCCC1)N(C(=O)CNc1ccc(C#N)cc1)c1cccc(F)c1 (stereo not given) | -2.15% | –
c1ccc(-c2oc3ncnc(NC[C@@H]4CCCO4)c3c2-c2ccccc2)cc1 | -39.7% | –
COc1cc2c(cc1OC)CC(=O)N(CCCN(C)C[C@H]1Cc3cc(OC)c(OC)cc31)CC2 | -4.96% | –
CS(=O)(=O)c1ccc(C2=C(c3ccccc3)C(=O)OC2)cc1 | -6.84% | –
CO[C@@H]1C(N(C)C(=O)c2ccccc2)C[C@H]2O[C@]1(C)n1c3ccccc3c3c4c(c5c6ccccc6n2c5c31)C(=O)NC4=O (stereo not given in full) | -40.5% | –
COC(=O)[C@H](c1ccccc1Cl)N1CCc2sccc2C1 | 15.9% | –
CCC(c1ccc(O)cc1)C(CC)c1ccc(O)cc1 (stereo not given) | -12.6% | –
CNC(=O)[C@H](Cc1ccccc1)NC(=O)[C@H](CC(C)C)[C@H](CSc1cccs1)C(=O)NO | 18.6% | –
O=C(NC[C@H](O)CO)c1ccncc1Nc1ccc(I)cc1F | -23.9% | –
CC(=O)Nc1cccc(-n2c(=O)n(C3CC3)c(=O)c3c(Nc4ccc(I)cc4F)n(C)c(=O)c(C)c32)c1 | -10.7% | –
Cc1nc(C(=O)NCC(=O)O)c(O)c2ccc(Oc3ccccc3)cc12 | -27.1% | –
NC(=O)c1noc([C@H](CCCC2CCCCC2)CC(=O)NO)n1 | -20.9% | –
O=C(CC12CC3CC(CC(C3)C1)C2)Nc1cccc2nc(NCCNCCO)ccc12 | -10.4% | –
CC[C@@H]([C@H](C)O)n1ncn(-c2ccc(N3CCN(c4ccc(OCC5CO[C@@](Cn6cncn6)(c6ccc(F)cc6F)C5)cc4)CC3)cc2)c1=O (stereo not given in full) | -4.4% | –
Cc1cnc(CNC(=O)c2c(=O)c3ccc(N4CCCN(C)CC4)nc3n3c2sc2ccccc23)cn1 | -4.9% [at 8.44 µM] | –
O=C(NCCCCN1CCOCC1)c1cc2ccccc2o1 | 2.12% | –

SMILES | activity change, negative = inhibition | Potency
CC(C)[C@H](O)C(=O)N[C@@H](C)C(=O)N[C@@H]1C(=O)N(C)CCc2ccccc21 | -12.1% | –
COc1cccc(OC)c1-c1cc(C(=O)NC2(C(=O)O)C3CC4CC(C3)CC2C4)nn1-c1ccnc2cc(Cl)ccc12 (stereo not given) | 13% | –
COc1ccc(Cn2ccc3ccc(C(=O)NO)cc32)cc1 | -1.33% | –
N#CC(c1ccc(Cl)cc1)c1c(Cl)cc(-n2ncc(=O)[nH]c2=O)cc1Cl (stereo not given) | 7.95% | –
NS(=O)(=O)c1cc(Cl)c(Cl)c(S(N)(=O)=O)c1 | 2.26% | –
CCN(CCO)CCCOc1ccc2c(Nc3cc(CC(=O)Nc4cccc(F)c4)[nH]n3)ncnc2c1 | -5.24% | –
O=C(O)CCNc1cc(N2CCc3ccccc3CC2)nc(-c2ccccn2)n1 | 4.69% | –
N#CC1(c2cccc(C(=O)Nc3cc(Oc4ccc5nc(NC(=O)C6CC6)sc5n4)ccc3F)c2Cl)CC1 | -21.1% | –
Cc1cnc(-c2cc(N3CCN(C(=O)CCS(C)(=O)=O)CC3)ncc2Cl)c(C)c1 | 0.273% | –
C[C@]12CC[C@@H]3c4ccc(O)cc4CC[C@H]3[C@H]1[C@@H](O)[C@@H](O)[C@H]2O | 9.54% | –
CN(C)CCCNC(=O)c1ccc(-c2cc(O)c3ncccc3c2)cc1 | 0.779% | –
O=C(O)C1=CC(O)C(O)[C@H](O)C1 (stereo not given in full) | -10.8% | –
Cc1cc(OCCCS(C)(=O)=O)cc(C)c1-c1cccc(COc2ccc3c(c2)OC[C@H]3CC(=O)O)c1 | -0.397% | –
NCc1c[nH]c(=S)n1[C@H]1CCc2c(F)cc(F)cc2C1 | -2.87% | –
COC(=O)N1CCN(Cc2cccc(NC(=O)Nc3ccc(C)nc3)c2F)CC1 | -9.33% | –
CCCCCCCCCCCCCCCC(=O)O[C@H]1[C@@H](O)[C@@H](O)[C@@H]([C@H](NC(=O)[C@@H]2C[C@@H](CCC)CN2C)[C@H](C)Cl)O[C@@H]1SC | 5.8% | –
N#Cc1c(N(CC(=O)O)CC(=O)O)sc(C(=O)O)c1CC(=O)O | 0.636% | –
C[C@@H](N)c1ccc(C(=O)Nc2ccnc3[nH]ccc23)cc1 | – | 16.5 µM (active)
Cc1cc2nc3c(=O)[nH]c(=O)nc-3n(CC(O)C(O)C(O)CO)c2cc1C (stereo not given) | -14.3% | –
CN1CCN(c2ncc(-c3cc(Cl)cc(Cl)c3Cl)c(N)n2)CC1 | -12.1% | –
